We go through eight molecules from PubChem BioAssay (EPA / NIEHS).

Records with an inconclusive call do not appear. Active and inactive are the calls of the source. The calls were made as follows, unless noted: active = hit-call score of the fitted dose curve at least 0.9, where 1 is the maximum; inactive = score below 0.9.

The term AC50 denotes the concentration giving half of the maximal activity seen.

Assay [1] is described as follows: TAMU_HCS_1.5hr_SingleDonor1434_Cytotoxicity: Cytotoxicity Assessment using High-content Screening (HCS) Fluorescent Imaging for the Texas A&M University (TAMU) 1.5-hr Human Induced Pluripotent Stem Cell (iPSC)-derived Cardiotoxicity Assay (AID 2284234; active = hit-call score of the fitted dose curve at least 0.9, where 1 is the maximum). The procedure, abridged: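 Nuclear counts from Hoechst 33342 imaging define cytotoxicity here, with EC10 (10% cell-count loss relative to DMSO) as point of departure. iPSC cardiomyocytes received 0.2-100 uM test chemical in 0.5% DMSO for 1.5 h at 37 C.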

Assay [2] in a line: TAMU_PeakParms_SingleDonor1434_QT: Texas A&M University (TAMU) 1.5-hr Human Induced Pluripotent Stem Cell (iPSC)-derived Cardiomyocytes Calcium (Ca+2) Flux Assay for Cardiotoxicity: QT (decay-rise ratio) (AID 2284235; active = hit-call score of the fitted dose curve at least 0.9, where 1 is the maximum). In short, it runs like this: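 Decay/rise ratio of calcium-flux fluorescence scored after 90 min exposure (37C) of donor 1434 iPSC cardiomyocytes to 0.2–100 uM (0.5% DMSO). Beat-cessation and severe-notch points removed; POD is EC05, a 5% rise over DMSO.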

Assay [3] can be described thus: CCTE_Mundy_HCI_hN2_NOG_NeuronCount: CCTE's Neurite Outgrowth Assay in human hN2 cells for Neuron Count, Mundy Lab (AID 2284221; active = hit-call score of the fitted dose curve at least 0.9, where 1 is the maximum). The procedure, abridged:
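Read-out is the number of betaIII-tubulin-positive neurons imaged by automated high-content analysis, with DMSO as negative control.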

Assay [4] is described as follows: CCTE_Mundy_HCI_Cortical_Synap_Neur_Matur_CellBodySpotCount: CCTE's Synaptogenesis and Neurite Maturation Assay in rat cortical cells for Cell Body Spot Count, Mundy Lab (AID 2284223). In short, it runs like this: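 Read-out: cell body-associated synaptophysin puncta per neuron, imaged after MAP2, synaptophysin and Hoechst staining. Rat cortical cells, AraC DIV 5, chemical dosing DIV 7, fixation DIV 12. Activity fitted in positive direction relative to DMSO baseline.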

A short description of assay [5]: CCTE_Mundy_HCI_hNP1_Pro_ResponderAvgInten: CCTE's Proliferation Assay in human neuroprogenitor cells, Mundy Lab (AID 2284224; active = hit-call score of the fitted dose curve at least 0.9, where 1 is the maximum;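 also: human neural progenitor cells hNP1 derived from WA09 embryonic stem cells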). In short, it runs like this: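 Proliferation read as average intensity of BrdU-positive cells, imaged at 26.25 h post-dosing: chemical exposure started after 40–44 h culture, BrdU during final 4 h, paraformaldehyde fixation. Positive-direction fit relative to DMSO.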

A short description of assay [6]: CCTE_Mundy_HCI_hNP1_Casp3_7: CCTE's Caspase-Glo 3/7 Assay in human neuroprogenitor cells for Apoptosis, Mundy Lab (AID 2284240). The procedure, abridged:
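Luminescent caspase-3/7 readout, 26.5 h post-dose, in human neural progenitor cells from WA09 embryonic stem cells. Cells grew 40–44 h at 37 °C, 5% CO2 before chemical addition. Activity analysed as signal increase over DMSO baseline.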

Assay [7] can be described thus: CCTE_Mundy_HCI_Cortical_Synap_Neur_Matur_NeuronCount: CCTE's Synaptogenesis and Neurite Maturation Assay in rat cortical cells for Neuron Count, Mundy Lab (AID 2284242; active = hit-call score of the fitted dose curve at least 0.9, where 1 is the maximum). The procedure, abridged:
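Measured at DIV 12: fluorescently labelled neurons (Hoechst nuclei, MAP2) in rat primary cortical cultures, counted by high-content imaging. AraC suppressed glia from DIV 5; DMSO served as negative control.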

A short description of assay [8]: CCTE_Mundy_HCI_Cortical_Synap_Neur_Matur_NeuriteCount: CCTE's Synaptogenesis and Neurite Maturation Assay in rat cortical cells for Neurite Count, Mundy Lab (AID 2284222). The procedure, abridged: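 Rat primary cortical cells; AraC added at DIV 5, chemicals dosed with media change at DIV 7 through DIV 12. MAP2/synaptophysin/Hoechst immunostaining, high-content imaging of neurite number; fitted relative to DMSO.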

The nature of assay [9]: CCTE_Mundy_HCI_Cortical_NOG_BPCount: CCTE's Neurite Outgrowth Assay in rat cortical cells for Branch Point Count, Mundy Lab (AID 2284237). The procedure, abridged: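 Measured 50.33 h after dosing, this morphology endpoint uses rat primary cortical cultures labelled for betaIII-tubulin. Branch points are quantified by high-content imaging, with DMSO as negative control and baseline.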

Assay [10] can be described thus: IUF_NPC2c_oligodendrocyte_migration_120hr: Leibniz Research Institute for Environmental Medicine (IUF) 120-hour Neural Progenitor Cell Migration Assay for Oligodendrocyte Migration (NPC2c) (AID 2284297).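 Also: O4-positive oligodendrocyte migration distance divided by radial glia migration distance.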 The procedure, abridged: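 hNPC spheres (GW 16-19 cortex), PDL/laminin, DMEM/F12 3:1 + 1% N2, 37C. Dosing day 0–5, half feed day 3, DMSO ≤0.1%. Fixed 120 h; O4 ICC + Hoechst, HCI. Readout: mean oligodendrocyte distance from sphere edge / radial glia distance.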

Assay [11] is described as follows: IUF_NPC2a_radial_glia_migration_120hr: Leibniz Research Institute for Environmental Medicine (IUF) 120-hour Neural Progenitor Cell Migration Assay for Radial Glia Migration (NPC2a) (AID 2284298). In short, it runs like this:
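Hoechst-stained nuclei imaged at 120 h; algorithm maps sphere core by densest nuclei, sets migration edge at density threshold, gives radial glia migration distance (um) per well vs DMSO. hNPC spheres (0.3 mm), PDL/laminin, DMEM/F12 3:1 + 1% N2.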

A short description of assay [12]: IUF_NPC2a_radial_glia_migration_72hr: Leibniz Research Institute for Environmental Medicine (IUF) 72-hour Neural Progenitor Cell Migration Assay for Radial Glia Migration (NPC2a) (AID 2284299). The procedure, abridged:
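Spheres of human primary neural progenitors migrate on poly-D-lysine/laminin under compound exposure at 37C, 5% CO2. The 72 h radial glia migration distance comes from brightfield images, measured manually.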

The nature of assay [13]: IUF_NPC2b_neuronal_migration_120hr: Leibniz Research Institute for Environmental Medicine (IUF) 120-hour Neural Progenitor Cell Migration Assay for Neuron Migration (NPC2b) (AID 2284300). The procedure, abridged:
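hNPC spheres, PDL/laminin, DMEM:F12 3:1 + 1% N2, 37C/5% CO2; 7 concentrations + solvent control (DMSO ≤0.1%), 5 d exposure, half-feed day 3. Fix 120 h, TUBB3 ICC, HCI: mean neuron migration distance ÷ glia distance.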

A short description of assay [14]: IUF_NPC3_neuronal_differentiation_120hr: Leibniz Research Institute for Environmental Medicine (IUF) 120-hour Neuronal Differentiation Assay (NPC3) (AID 2284301). In short, it runs like this:
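hNPC spheres, PDL/laminin, DMEM/F12 3:1 + 1% N2, 37C, 5% CO2; 7 concentrations + solvent control, 5 d exposure, half-change day 3. Fix 120 h; TUBB3/Hoechst ICC, CNN neuron calling; % neurons vs nuclei, DMSO-normalized.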

Assay [15] is described as follows: IUF_NPC4_neurite_length_120hr: Leibniz Research Institute for Environmental Medicine (IUF) 120-hour Neuronal Morphology Assay for Neurite Length (NPC4) (AID 2284302). In short, it runs like this: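 hNPC spheres (0.3 mm, fetal brain GW 16-19) on PDL/laminin, DMEM:F12 3:1 + 1% N2, 37C 5% CO2; 7 concs + solvent control, day 0-5, half medium change d3; fix 120 h, TUBB3 ICC, mean neurite length um vs DMSO.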

Assay [16] in a line: IUF_NPC5_oligodendrocyte_differentiation_120hr: Leibniz Research Institute for Environmental Medicine (IUF) 120-hour Oligodendrocyte Differentiation Assay (NPC5) (AID 2284304; active = hit-call score of the fitted dose curve at least 0.9, where 1 is the maximum;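 also: primary human fetal neural progenitor spheres plated to migrate and differentiate; share of O4-positive cells among Hoechst nuclei found by CNN image analysis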). The procedure, abridged:
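hNPC spheres, fetal cortex GW 16-19; PDL/laminin, DMEM:F12 3:1 + 1% N2, 37C/5% CO2; 7 concentrations + solvent control, 5 d exposure, half-change day 3. Readout: %O4+ of Hoechst+ nuclei in migration area, CNN classification; DMSO baseline.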

A short description of assay [17]: IUF_NPC4_neurite_area_120hr: Leibniz Research Institute for Environmental Medicine (IUF) 120-hour Neuronal Morphology Assay for Neurite Area (NPC4) (AID 2284305; active = hit-call score of the fitted dose curve at least 0.9, where 1 is the maximum). In short, it runs like this:
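hNPC spheres on PDL/laminin, N2 medium, 37C/5% CO2; dosed day 0, half-medium refresh day 3; fixed 120 h; TUBB3/Hoechst ICC, high-content imaging; neurite area = mean pixels per neuron (nuclei excluded); DMSO baseline, max 0.1%.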

Assay [18] in a line: IUF_NPC2-5_cytotoxicity_72hr: Cytotoxicity Assessment at 72 hours in the Leibniz Research Institute for Environmental Medicine (IUF) Neural Progenitor Cell Migration and Differentiation Assay for Cytotoxicity (NPC2-5) (AID 2284306; active = hit-call score of the fitted dose curve at least 0.9, where 1 is the maximum;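 also: LDH release into supernatant measured by resorufin fluorescence marking membrane damage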). The procedure, abridged:
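hNPC spheres (0.3 mm), PDL/laminin, DMEM/F12 3:1 + 1% N2; cpd from d0, 7 concs + SC, DMSO max 0.1%; half-medium refresh d3. Readout: supernatant LDH via resorufin fluorescence (RFU), 72 h; gain-of-signal fit.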

The nature of assay [19]: CCTE_Mundy_HCI_Cortical_NOG_NeuronCount: CCTE's Neurite Outgrowth Assay in rat cortical cells for Neuron Count, Mundy Lab (AID 2284236; active = hit-call score of the fitted dose curve at least 0.9, where 1 is the maximum;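 also: neurons counted by imaging betaIII-tubulin and Hoechst stained cortical cells; cells exposed to compound for about 48 hours before fixation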). In short, it runs like this:
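Read-out: neuron number by high-content imaging of betaIII-tubulin (Alexa Fluor-488) and Hoechst-labelled rat primary cortical cells.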

The nature of assay [20]: CCTE_Mundy_HCI_hNP1_CellTiter: CCTE's Cell Titer-Glo 2 Assay in human neuroprogenitor cells for Viability, Mundy Lab (AID 2284241; active = hit-call score of the fitted dose curve at least 0.9, where 1 is the maximum). The procedure, abridged:
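Viability read as luminescent ATP content (CellTiter-Glo, 30 min room temperature) twenty-four hours after dosing, relative to DMSO. Cells: WA09-derived hNP1 neuroprogenitors on poly-L-ornithine/laminin, plated 40 to 44 hours before chemical.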
(Cellular ATP, detected with luciferase, serves as a proxy for viable cell number.)

Consider `O=C(O)CCCCC(=O)O`, for which the outcome in assay [1] and in assay [2] was inactive.

Regarding `CCOc1ccc2c(c1)C(C)=CC(C)(C)N2`, in assay [1], the AC50 was 50 µM (active). In assay [2], the outcome was inactive.

As to `O=c1[nH]cc(F)c(=O)[nH]1`, the AC50 in assay [3] is 2.34 µM (active); in assay [5], 4.62 µM (active); in [6] it was 23.8 µM (active). In addition, the outcome in assay [4], in assay [1], in [2] and in assay [7] was inactive.

Consider `COC(=O)c1ccc(O)cc1`, for which the molecule was classed as inactive in assay [1] and in [2].

In the case of `C[Si]1(C)O[Si](C)(C)O[Si](C)(C)O[Si](C)(C)O1`, the result in assay [8], in assay [4], in [5], in assay [9], in assay [6] and in assay [10] was inactive. The result in [11], in assay [12], in [13], in assay [14], in assay [15] and in assay [16] was inactive. Also, the molecule was classed as inactive in assay [17] and in assay [18].

Take `CCCc1cc(=O)[nH]c(=S)[nH]1`: the outcome in [3], in assay [4], in [1], in [19], in [6] and in [7] was inactive.

For `CC(=O)Oc1ccccc1C(=O)O`, the result in assay [8], in [4], in assay [1], in assay [2], in [9] and in assay [6] was inactive. The molecule was called inactive in [20], in assay [10], in [11], in assay [12], in [13] and in [14]. The molecule was called inactive in assay [15] and in assay [18].

In the case of `OC[C@@H](O)[C@@H](O)[C@H](O)[C@H](O)CO`, the outcome in assay [8], in assay [4], in assay [9], in assay [6], in assay [7] and in assay [10] was inactive. The result in [11], in assay [12], in [13], in [14], in [15] and in [16] was inactive. The call in assay [17] and in [18] was inactive.
